# In the library only some 5.4% were active in any assay of this set; here they are far more common.
# PfM18AAP inh = blocks P. falciparum M18 aspartyl aminopeptidase | recombinant PfM18AAP, H-Glu-NHMec fluorogenic cleavage | 1.2% of 290,000 active | inhibition, % at 7.35 µM;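 active means inhibition above the campaign mean inhibition over all tested compounds plus 3 SD, cut at about 28% in these data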;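 further: 0% = plate median of test compound wells and 100% = 2 mM ZnCl2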
# JMJD2C inh = inhibitors of human GASC-1 (JMJD2C) demethylase | Q9H3R0 | GST-JMJD2C(1-420) H3K9me3 demethylation, DELFIA europium | inhibition, % at 2.35 µM | 0.069% of 330,000 active | AID 2099;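 active means more than half of a compound's replicate wells show inhibition beyond 50%, single wells judged on their own value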;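 further: signal counts dimethyl H3K9 product captured on neutravidin plate; 0% = median of DMSO wells and 100% = 0.3 times that DMSO median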
# Target sequence (Q9H3R0 1-420 limits assumed): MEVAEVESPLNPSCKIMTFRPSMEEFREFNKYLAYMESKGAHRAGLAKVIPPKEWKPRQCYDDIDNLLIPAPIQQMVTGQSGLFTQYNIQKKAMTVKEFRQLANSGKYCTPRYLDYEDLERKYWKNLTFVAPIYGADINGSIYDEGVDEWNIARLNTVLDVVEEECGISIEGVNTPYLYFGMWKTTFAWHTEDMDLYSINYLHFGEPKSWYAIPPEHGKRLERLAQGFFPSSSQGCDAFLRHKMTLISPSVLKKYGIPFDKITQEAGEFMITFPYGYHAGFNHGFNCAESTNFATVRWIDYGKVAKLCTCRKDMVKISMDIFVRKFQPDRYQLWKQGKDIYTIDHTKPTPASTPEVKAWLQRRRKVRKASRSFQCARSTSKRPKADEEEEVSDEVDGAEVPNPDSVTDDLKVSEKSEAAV
# SMARCA2 activ = increases SMARCA2 function in MMTV reporter cells; MG213 cells, MMTV-luciferase reporter, dexamethasone, overnight; 1% of 370,000 active; activation, % at 9.1 µM; in the data active means activation above about 7.8%;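 further: 0% = vehicle wells and 100% = reference activator wells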
# Exocytosis inh = blocks lytic granule exocytosis | TALL-104 LAMP-1 surface exposure, flow cytometry; cells stimulated with thapsigargin and PMA | inhibition, % at 10 µM | 0.66% of 360,000 active | AID 651702;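 active means inhibition above about 55%, limit read from the data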
# ALR H2O2 inh = inhibitors of human sulfhydryl oxidase ALR | P55789 | purified ALR, DTT oxidation, H2O2 HRP-luminol luminescence | inhibition, % (test concentration not listed) | 3.8% of 290,000 active | AID 485317;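 active means mean replicate inhibition above about 79%, with every replicate also reaching it, limit read from the data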
# beta cell repl = inducers of beta-cell replication in MIN6 cells; 0.29% of 330,000 active; MIN6 cells proliferation, ATPlite luminescence, 48 h; cells starved in 0.2% serum; 100% = growth in 10% serum; proliferation, % at 10 µM;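 active means compounds whose signal lies at least 3.5 SD above the mean of all wells on their plate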;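 further: 0% = DMSO-treated cells in low-serum medium and 100% = 10% serum control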
# An asterisk follows results filed as active; / = not tested or not shown; ! = not confirmed by another sample.
SMILES,PfM18AAP inh,JMJD2C inh,SMARCA2 activ,Exocytosis inh,ALR H2O2 inh,beta cell repl
COc1ccc(-c2nc(CS(=O)CC(=O)NC3CCCCCC3)c(C)o2)cc1 (configuration not stated),1,-19,-2,29,98*,1
CN(C)/C=C1/C=C(c2ccccc2)OC1=O,2,28,-3,-1,99*,0
COc1ccc(C)cc1NC(=S)NNC(=O)c1ccccc1Cl,-2,-6,1,-4,77*,-1
S=c1[nH]ncn1/N=C/c1ccccc1,18,2,-1,-3,98*,-2
On1ccccc1=S,/,0,-10,34,92*,/
O=Cc1ccc(-n2cncn2)cc1,-5,-5,-1,4,-3,-2
CCCCSc1nc2sc3c(c2c(=O)n1-c1ccc(C)cc1)CCN(C)C3,3,4,-2,-12,-8,-7
COC(=O)C(NC(=O)CCC(=O)N[C@@H](C(=O)OC)c1ccccc1)c1ccccc1 (some centres not stated),1,-24,-1,4,4,0
O=C1C(=O)N(c2ccc(O)cc2)C(c2ccccc2[N+](=O)[O-])/C1=C(\O)c1ccccc1 (configuration not stated),-1,1,-4,4,85*,2
COc1ccc(Sc2cccc(Cl)c2)c(C(=O)O)c1,/,/,1,/,/,/
O=C(O)CCc1ccc(-c2cccs2)n1NC(=O)c1ccc(Cl)cc1,-3,-6,1,0,98*,-1
CCOC(=O)c1c(-c2ccc(OC)cc2)csc1NC(=O)CCN1CCOCC1,-5,/,2,5,64,-7
CCOC(=O)N1CCN(C2=C(NS(=O)(=O)c3ccc(C)cc3)C(=O)c3ccccc3C2=O)CC1,31*,2,-2,2,-7,-4
CCn1ncc(/C=N\NC(=O)COc2ccccc2)c1C,4,1,2,-3,96*,0
OC[C@H]1CC[C@@H]2O[C@H](CCc3ccc(-c4ccc(F)cc4)cc3)[C@H](n3cc(C4CC4)nn3)C[C@@H]2O1,/,/,-5,/,/,/
CCc1nc(Nc2ccc(O)cc2)c2oc3ccccc3c2n1,-39,-4,-2,-2,93*,2
COCCCN1C(=O)C(O)=C(C(=O)c2ccco2)C1c1ccccc1 (configuration not stated),1,3,-1,1,-1,1
COC(=O)[C@]12C[C@H](CC(=O)NCc3ccc(C)o3)C(=O)N(Cc3ccc4c(c3)OCO4)C1=C[C@H](C(C)C)O[C@@H]2C1CC1,/,/,-5,/,/,/
CSc1nc(-c2ccco2)nn1C(=O)c1ccccc1,-2,-2,2,0,1,-2
COc1cc(-c2cc(=O)c3c(O)c(OC)c(OC)cc3o2)cc(OC)c1O,/,-3,2,-2,77*,0
COC(=O)[C@]12C[C@H](CC(=O)NCC34CC5CC(CC(C5)C3)C4)C(=O)N(Cc3ccc(Cl)cc3Cl)C1=C[C@H](C(C)C)O[C@@H]2C1CC1,/,/,-3,/,/,/
COC(=O)C[C@@H]1CC[C@@H]2[C@H](COc3ccc(NC(=O)c4cccc(OC)c4)cc3C(=O)N2C)O1,/,/,-2,/,/,/
Cc1ccc2c(c1)C(=C(C#N)C#N)C(=O)N2CCN1CCCCC1,-2,-20,1,56*,/,-6
CC(=O)Nc1ccc(N2CCCCC2)cc1,4,34,-3,-2,99*,2
COc1cccc(/C=C2\SC(=S)N(NS(=O)(=O)c3ccccc3)C2=O)c1OC,5,1,-1,-8,97*,-3
Cc1ccc([N+](=O)[O-])cc1NC(=O)CSc1nncc2ccccc12,2,3,-3,5,0,3
CCOc1ccc(S(=O)(=O)NCCC(=O)N2CCN(c3ccc(OC)cc3)CC2)cc1,-4,11,-2,0,77*,1
O=S(=O)(NCc1ccccc1)c1cc(Br)ccc1Br,/,/,0,/,/,/

# Assay outcomes (PubChem)
